This is part of a sample that, as a whole, favours compounds with a hit. Of some 83,000 tested, about 20% had one in any assay.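 Growth was measured after 48 h exposure to one concentration of compound in 96-well plates. Values under 10 count as active.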 A number with no mark means an inactive call. Active and inactive are the calls of the source.
The molecules below were run on NCI/ADR-RES ovarian (assay: NCI-60 one-dose screen, 48 h (100 = growth as untreated, 0 = no growth, -100 = all killed)). Details: 10 µM unless noted.
Experimental: Growth inhibition of the NCI/ADR-RES human […] tumor cell line is measured as a screen for anti-cancer activity. Cells are grown in 96 well plates and exposed to the test compound for 48 hours. Compounds are tested at a single concentration, which is 10^-5 M for most compounds. The reported endpoint is percent growth (GI% or GIPRCNT), where numbers from 0 - 100% represent growth inhibition, and numbers from -100% - 0 represent cell death. For example, a value of 40 represents 60% growth inhibition. A value of 0 means no net growth occurred over the course of the experiment. A value of -40 indicates 40% of cells at the beginning of the experiment died by the end of the experiment. A value of -100 means all cells are dead at the end of the experiment.
NCI-60 Human Tumor Cell Lines Screen was performed using the standard one-dose NCI protocol, which is described in more detail at https://dtp.cancer.gov/discovery_development/nci-60/default.htm.
Compounds with GIPRCNT values below 10 were considered active. Activity score was based on GIPRCNT using the following formula: […]
Score is 0 for GIPRCNT values of 100 or above, 50 for GIPRCNT values of 0, and 100 for GIPRCNT values of -100.
With `CCC(C)(c1cc(C(C)(C)C)c(O)c(C(C)(C)C)c1)c1cc(C(C)(C)C)c(O)c(C(C)(C)C)c1` the growth was 102%. Work on `COc1ccc(N2C(=O)C(Oc3ccccc3)C2c2ccc(C)cc2)cc1` (stereo not given) yielded a growth of 101%. `BrCCCc1n(Cc2ccc3ccccc3c2)c2ccccc2[n+]1Cc1ccc2ccccc2c1` showed a growth of 58.3%. `CCCCCCCCCCCCCCCCCCOc1ccccc1CCCOP(=O)(O)OCC[N+](C)(C)C` was tested, and the growth was 95.4%. With `Cc1nc2ccccc2n1-c1ncnc2c1CC(C)c1ccccc1N2C` (stereo not given) the growth was 67.8%. In the case of `c1cc(NCCc2ccncc2)nc(-n2cnc3ccccc32)c1`, the growth was 90.7%. For `CC1CN(C2CCCCC2)C(=S)N(c2ccccc2)C1=O` (stereo not given), the growth was 102%. `CCCCCCN1C(=O)/C(=c2\sc3n(c2=O)C2C(NN=3)N(CC)C(=O)N2CC)c2ccccc21` (stereo not given) was tested, and the growth was -23.1% (active). In the case of `COc1cc(/C=C2\C(=O)Nc3ccc(Br)cc32)cc(OC)c1OC`, the growth was 42.7%. `COc1ccc(NC(=O)n2nc(/C=C\c3ccc(O)c(OC)c3)cc2/C=C\c2ccc(O)c(OC)c2)cc1` gave a growth of 23.9%. `O=C(Nc1ccc(F)cc1F)c1cc(F)ccc1O` was tested, and the growth was 6.3% (active). Work on `COc1ccc(/C=C/c2c(C(=O)/C=C/c3ccc(Cl)cc3)c(C)nc3ccccc23)cc1` yielded a growth of 12.4%. With `CCOC(=O)c1c2c(n(-c3ccc(C#N)cc3)c1-c1ccccc1)C=CCC2` the growth was 94%. With `C/C(=C\C(=O)c1ccc(Cl)cc1)c1ccc(Cl)cc1` the growth was 103%. In the case of `CN1C(=O)N(C)C2Nn3c(s/c(=C\c4ccccc4)c3=O)=NC21` (stereo not given), the growth was 99.7%. In the case of `Oc1ccc(C#CCOc2ccccc2)cc1CNCCN(Cc1ccccn1)Cc1ccccn1`, the growth was 0.625% (active). `C#C[C@]1(O)CC[C@H]2[C@@H]3CC=C4c5sc(Nc6cc(F)ccc6F)nc5CC[C@]4(C)[C@H]3CC[C@@]21C` was tested, and the growth was 7.49% (active). With `COc1ccc(NC2=C(Br)C(=O)C(C)=C(C)C2=O)cc1` the growth was 80.6%. `CC1Cc2c(ncn3c(-c4ccc(F)cc4)nnc23)N(C)c2ccccc21` (stereo not given) gave a growth of 41%. With `O=C(CSc1nc2ccccc2[nH]1)Nc1cccc(Cl)c1` the growth was 103%. With `O=C1CCC/C=C\C[C@H]2C=CC(=O)/C2=C/C[C@H](CCc2cccc(C(F)(F)F)c2)O1` the growth was 1.09% (active). `CCN(CC)CCNC(=O)c1cn2ncnc(Oc3ccc(NC(=O)Nc4ccc(Cl)c(C(F)(F)F)c4)cc3)c2c1C` was tested, and the growth was 61%. With `N#CC1=C(N)Oc2c(sc3c(Br)cccc23)C1c1ccc(Br)cc1` (stereo not given) the growth was 2.32% (active). For `O=c1c2cc(F)ccc2sc2c(NCCN3CCOCC3)nc3ccccc3c12`, the growth was 72.5%. For `O=C(/C=C/c1sc(Cl)nc1Cl)c1ccc(F)cc1`, the growth was 98.5%. In the case of `OC(COc1ccccc1Cl)CN1CCN(c2cccc(Cl)c2)CC1` (stereo not given), the growth was 113%. Molecule `NCCOc1ncccc1/C=C1\c2ccccc2-c2ccc(C(F)F)cc21` has a growth of 57.4%. With `c1ccc(Nc2cc(-c3cccnc3)[nH]n2)cc1` the growth was 105%. For `NC1CCN(c2nc(Nc3cccc(C(F)(F)F)c3)c3c(=O)[nH]ccc3n2)CC1`, the growth was -30.8% (active). With `Cc1ccc(S(=O)(=O)N/N=C/C2(c3ccccc3)CC2)cc1` the growth was 107%. In the case of `O=c1c2cc(F)ccc2sc2c(NCCCNCCO)nc3ccccc3c12`, the growth was 32.4%. In the case of `CC(C)n1cnc2c(Nc3cccc(Cl)c3)nc(N[C@H]3CCCC[C@@H]3N)nc21`, the growth was 61.4%. `N#Cc1c(Nc2cccc(Cl)c2)sc(C(=O)c2cc3cc(Cl)ccc3o2)c1N` gave a growth of 84.3%. `O=C(O)C(c1ccccc1)N1C(=O)CSC1=S` (stereo not given) showed a growth of 106%. `NCCCNc1nc2ccc(Cl)cc2c2c(=O)c3cc(F)ccc3sc12` showed a growth of 65.9%. Molecule `c1cc2nc(-c3cn[nH]c3)c3c(c2cc1-c1cn[nH]c1)C1CCC3C1` (stereo not given) has a growth of 64.8%. In the case of `Cc1c(C(=O)NCCCc2ccccc2)sc2ncc(-c3ccc(Br)cc3)n12`, the growth was 107%. `O=C(O)c1cn(C2CC2)c2cc(N3CCN(C(=O)Nc4nc(-c5ccccc5)cs4)CC3)c(F)cc2c1=O` was tested, and the growth was 76.7%. `O=c1[nH][n+](-c2ccc(Br)cc2)no1` was tested, and the growth was 73.9%. `Cc1ccc2c(n1)C(=O)C(Cl)=C(Nc1ccccc1C(C)C)C2=O` showed a growth of 85.8%.
